# Assay results from ChEMBL document CHEMBL3988442, “University of Dundee, Small-Polar-MMV Screening Library” (2021).
# Target: AMP-activated protein kinase, AMPK (Homo sapiens) (UniProt P54646+O43741+P54619+Q9UGJ0+Q9Y478+Q13131+Q9UGI9)
# Assay: AMP-dependent Kinase enzyme assay. An in vitro enzyme assay that detects ADP turnover that is directly proportional to AMPK activity. This uses naive AMPK that is activated during the assay with MK-8722
# Type: functional
# Set-up: scale not given: direction of the effect not stated beside the values
# Conditions: 30 µM
row,Structure (SMILES),Percent Effect [%]
1,CN(CCCOc1ccccc1Cl)C(=O)CN1CCNC1=O,10.2
2,CC(OCC1CC1)C(=O)Nc1cccc(C(=O)Nc2ccccn2)c1 (stereo not given),23.1
3,CCC[C@@H]1CN(Cc2cnc3c(S(C)(=O)=O)cnn3c2)C[C@H]1N(C)C,-10.1
4,Cc1nc(-n2nc(-c3cccs3)cc2N)[nH]c(=O)c1C,-14.4
5,Cc1ncoc1C(=O)N1CCOC(Cc2ccccc2)C1 (stereo not given),8.13
6,Cc1ccnc(NC(=O)c2ccc(C)o2)c1,9.16
7,Cc1ncsc1COC(=O)c1cccc2c1OCCO2,7.13
8,COc1ccc2c(c1)OCC(C(=O)NCc1ncc3c(n1)CCC3)C2 (stereo not given),-0.599
9,O=C1CCC(C(=O)N2CCC(Cn3cc(C4CCCC4)nn3)CC2)=NN1,-8.82
10,Cc1ncc(C(=O)N2CCCC2c2c(C)nn(C)c2C)s1 (stereo not given),1.37
11,COCCC(=O)N1CCCC(CCC(=O)NCc2ccccc2F)C1 (stereo not given),8.91
12,O=C(C1CC1)N1CCCCCC1C1CCN(c2ncccn2)CC1 (stereo not given),-6.9
13,CC(C)n1cc(CN(C)C[C@@H]2CCCN3CCCC[C@H]23)cn1,3.96
14,CCCN(CC(=O)NC)C(=O)c1ccc(-c2nc(C)cs2)cc1,1.67
15,Cc1nc(C(NS(=O)(=O)N(C)C)c2ccccc2F)no1 (stereo not given),-2.57
16,Cc1cc(C(=O)N(C)CCN(C)C(=O)OC(C)(C)C)oc1C,5.9
17,Cc1ccnc(C2(C)CCCN2S(=O)(=O)c2ccccc2)n1 (stereo not given),-5.61
18,O=C(Nc1ccccn1)NC1CCN(c2ccccc2OC(F)F)C1 (stereo not given),-0.894
19,COCCN(C)C[C@@H]1CN(Cc2ccnc3ccccc23)C[C@@H]1CO,-4.2
20,COCCNS(=O)(=O)c1c(C)sc2ccccc12,-3.2

row,Structure (SMILES),Percent Effect [%]
1,CN(Cc1nc(C2CC2)no1)C1CCS(=O)(=O)C1 (stereo not given),2.02
2,COC(=O)c1ccc(OCCn2cnc(C#N)n2)cc1,0.636
3,CNC(=O)C1CCCN(C(=O)c2cncs2)C1 (stereo not given),4.55
4,O=C(NCCS(=O)(=O)N1CCN(c2ncccn2)CC1)C1CCCC1,-1.53
5,COc1ccc(C)cc1CN(CC(N)=O)C(C)C,0.855
6,CC(Oc1ccc2c(c1)OCO2)C(=O)N1CCC(N2CCOCC2)CC1 (stereo not given),-2.63
7,Fc1cccc(CN2CCC[C@H](Cn3nnc(-c4ccccn4)n3)C2)c1,9.12
8,CCN(CC)C1CCN(c2ncnc3c2CCN(C(=O)C2CC2)C3)C1 (stereo not given),-3.94
9,COCC1(Nc2nc(C)nc3c2cnn3C)CCCC1,-2.92
10,CCNC(=O)[C@@H]1C[C@H](N)CN1c1cc(C(F)(F)F)nc(N2CCCC2)n1,2.77
11,Cc1csc(C(C)(C)NCC(=O)N(C)Cc2ccc(C)o2)n1,-7.36
12,O=C(c1cncc(NCC2COc3ccccc3C2)n1)N1CCCCC1 (stereo not given),16.5
13,CC(=O)c1ccc(-c2cnn(CC(=O)Nc3cc(C)nn3C)c2)nc1,0.263
14,N#Cc1cccc(N2CCC(CO)(CCOc3ccccc3)CC2)n1,3.85
15,Cc1ccncc1CN1CCOCC1c1[nH]ncc1C (stereo not given),17
16,CNC(=O)CNC(=O)NCc1cc2c(s1)CCC(C)(C)C2,-2.89
17,Cc1nc(C)c(C(=O)N2CCCc3c(F)cccc32)o1,-0.713
18,COC(=O)NCC(=O)NC1(C)CCc2ccccc2C1 (stereo not given),12.8
19,CS(=O)(=O)C1(CNCc2cccc(-n3cccn3)c2)CCOCC1,3.19
20,CN(C)c1cc(CNC(=O)C2COc3ccccc3O2)ccn1 (stereo not given),0.412
